About 79,000 compounds went through this panel and 15% of them were active in at least one assay; those are over-represented in the sample as a whole. Unmarked numbers belong to inactive results. Calls of active or inactive are those of the source. Rule as the data show it: active = growth inhibition above about 70%; inactive = the rest.

Here are results for ten molecules from PubChem BioAssay (NCI).

The nature of test [1]: NCI Yeast Anticancer Drug Screen. Data for the rad50 strain (AID 155).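 Also: 0% = growth of vehicle-only cultures of the same strain.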 The note with it: S. cerevisiae rad50 strain growth inhibition, hits give high values. The gist of the method: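 Yeast carrying a defined DNA repair defect were exposed to test compounds, and growth was compared with vehicle-treated controls to give percent inhibition.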
A short description of test [2]: NCI Yeast Anticancer Drug Screen. Data for the mec2-1 strain (AID 157). The note with it: S. cerevisiae mec2-1 strain, hits give high values. An outline of the steps: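 Mutant yeast (mec2-1) grown with compound; growth inhibition relative to vehicle control reported.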
A short description of test [3]: NCI Yeast Anticancer Drug Screen. Data for the sgs1 mgt1 strain (AID 161).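 Also: 0% = growth of cultures given vehicle only.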 The following applies: S. cerevisiae sgs1 mgt1 strain, hits give high values. The gist of the method:
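Percent growth inhibition was derived by comparing compound-exposed mutant yeast with vehicle-exposed cultures. The strain carries alterations in DNA damage repair.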

Test [4] in a line: NCI Yeast Anticancer Drug Screen. Data for the cln2 rad14 strain (AID 165).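 Also: 0% = growth equal to vehicle treated cultures.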 The note with it: S. cerevisiae cln2 rad14 strain, hits give high values. The gist of the method: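 Readout is yeast growth inhibition versus vehicle-treated controls, using a strain with cln2 and rad14 alterations exposed to compound.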
Test [5] is described as follows: NCI Yeast Anticancer Drug Screen. Data for the bub3 strain (AID 167). The note with it: S. cerevisiae bub3 mutant strain, hits give high values. The gist of the method:
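Compounds were applied to a genetically altered yeast strain carrying a cell-cycle control defect. Growth inhibition was scored against vehicle-treated controls.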

Test [6] can be described thus: NCI Yeast Anticancer Drug Screen. Data for the mlh1 rad18 strain (AID 175). The following applies: S. cerevisiae mlh1 rad18 strain growth inhibition, hits give high values. The gist of the method:
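Genetically defined yeast (DNA repair-deficient) exposed to compounds; growth inhibition determined relative to vehicle.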

[7] abbreviates: at 5.0 µM (retest, dose inferred, filed as 0.5).
[8] abbreviates: at 50.0 µM (retest, dose inferred, filed as 5.0).

As for `Cc1nc(Nc2ccc(Cl)cc2)sc1C(=O)NNC(=S)NN`, the growth inhibition in test [1] (setting [7]) was 25%; in test [1] (setting [8]), 75% (active); in test [1] (at 50.0 µM), 91.5% (active); in test [2] (setting [7]) it was -9%; in test [2] (setting [8]) it was 64%; in test [2] (at 50.0 µM), 88% (active). In addition, the growth inhibition in test [3] (setting [7]) was -3%; in test [3] (setting [8]), 77% (active); in test [3] (at 50.0 µM) it was 91.8% (active); in test [4] (setting [7]) it was 8%; in test [4] (setting [8]) it was 65%; in test [4] (at 50.0 µM) it was 91.6% (active). Further, the growth inhibition was -5% in test [5] (setting [7]); 93% (active) in test [5] (setting [8]); 88.3% (active) in test [5] (at 50.0 µM); -30% in test [6] (setting [7]); 82% (active) in test [6] (setting [8]); 88.5% (active) in test [6] (at 50.0 µM).
In the case of `CC(=Nc1ccc(S(=O)(=O)c2ccc(N=C(C)N3CCCCC3)cc2)cc1)N1CCCCC1`, the growth inhibition was 0% in test [1] (setting [7]); 2% in test [1] (setting [8]); -0.05% in test [1] (at 50.0 µM); -1% in test [2] (setting [7]); -1% in test [2] (setting [8]); 4% in test [2] (at 50.0 µM). Also, the growth inhibition is -2% in test [3] (setting [7]); 1% in test [3] (setting [8]); -6.45% in test [3] (at 50.0 µM); -5% in test [4] (setting [7]); -2% in test [4] (setting [8]); -10.5% in test [4] (at 50.0 µM). Also, the growth inhibition in test [5] (setting [7]) is -1%; in test [5] (setting [8]), -1%; in test [5] (at 50.0 µM) it was -2.55%; in test [6] (setting [7]), -2%; in test [6] (setting [8]), -5%; in test [6] (at 50.0 µM), -2.15%.
Take `CC1=C(C(=O)Nc2ccc(Cl)c(Cl)c2)C(c2ccco2)C(C(=O)Nc2ccc(Cl)c(Cl)c2)=C(C)N1`: the growth inhibition in test [1] (setting [7]) is 41%; in test [1] (setting [8]), 41%; in test [1] (at 50.0 µM), 88.7% (active); in test [2] (setting [7]), 22%; in test [2] (setting [8]), 22%; in test [2] (at 50.0 µM), 87.7% (active). Also, the growth inhibition in test [3] (setting [7]) is -4%; in test [3] (setting [8]), -4%; in test [3] (at 50.0 µM) it was 89.3% (active); in test [4] (setting [7]), 24%; in test [4] (setting [8]) it was 24%; in test [4] (at 50.0 µM), 88.2% (active). Further, the growth inhibition in test [5] (setting [7]) is 10%; in test [5] (setting [8]), 10%; in test [5] (at 50.0 µM), 89% (active); in test [6] (setting [7]) it was 36%; in test [6] (setting [8]), 36%; in test [6] (at 50.0 µM), 87.6% (active).
Regarding `COc1ccc2c(c1)c1c(C)c3cnccc3c(C)c1n2CCCN`, the growth inhibition in test [1] (setting [7]) is 9%; in test [1] (setting [8]), 44%; in test [1] (at 50.0 µM) it was 74% (active); in test [2] (setting [7]), 28%; in test [2] (setting [8]), -17%; in test [2] (at 50.0 µM) it was 27.9%. Moreover, the growth inhibition was 2% in test [3] (setting [7]); 13% in test [3] (setting [8]); 29.3% in test [3] (at 50.0 µM); 10% in test [4] (setting [7]); -9% in test [4] (setting [8]); -24.1% in test [4] (at 50.0 µM). Further, the growth inhibition in test [5] (setting [7]) was 13%; in test [5] (setting [8]) it was -10%; in test [5] (at 50.0 µM) it was 46.1%; in test [6] (setting [7]), 9%; in test [6] (setting [8]), 18%; in test [6] (at 50.0 µM) it was 77.5% (active).
Regarding `C=[CH][Sn]([CH]=C)([S]c1cccc2cccnc12)[S]c1cccc2cccnc12`, the growth inhibition is 12% in test [1] (setting [7]); 99% (active) in test [1] (setting [8]); 92% (active) in test [1] (at 50.0 µM); 16% in test [2] (setting [7]); 100% (active) in test [2] (setting [8]); 91.5% (active) in test [2] (at 50.0 µM). Further, the growth inhibition in test [3] (setting [7]) was 27%; in test [3] (setting [8]), 99% (active); in test [3] (at 50.0 µM), 92.3% (active); in test [4] (setting [7]) it was 16%; in test [4] (setting [8]), 99% (active); in test [4] (at 50.0 µM), 75.5% (active). The growth inhibition in test [5] (setting [7]) is 19%; in test [5] (setting [8]), 94% (active); in test [5] (at 50.0 µM), 83.7% (active); in test [6] (setting [7]), 18%; in test [6] (setting [8]) it was 99% (active); in test [6] (at 50.0 µM), 91.8% (active).
With `CC1(C)CC(=N/O)/C(=N/O)C(=N\NC(N)=S)/C1`, the growth inhibition in test [1] (setting [7]) is 7%; in test [1] (setting [8]) it was 54%; in test [1] (at 50.0 µM), 69.9%; in test [2] (setting [7]), -2%; in test [2] (setting [8]) it was 35%; in test [2] (at 50.0 µM), 49.1%. The growth inhibition was 1% in test [3] (setting [7]); 63% in test [3] (setting [8]); 76.9% (active) in test [3] (at 50.0 µM); -12% in test [4] (setting [7]); 28% in test [4] (setting [8]); 30.2% in test [4] (at 50.0 µM). Moreover, the growth inhibition is -1% in test [5] (setting [7]); 47% in test [5] (setting [8]); 64.9% in test [5] (at 50.0 µM); -3% in test [6] (setting [7]); 62% in test [6] (setting [8]); 73.5% (active) in test [6] (at 50.0 µM).
In the case of `CCCCN(CCCC)CCNc1ccc(NS(=O)(=O)c2ccccc2)c2sc3ccccc3c(=O)c12`, the growth inhibition was 43% in test [1] (setting [7]); 96% (active) in test [1] (setting [8]); 96.8% (active) in test [1] (at 50.0 µM); 21% in test [2] (setting [7]); 95% (active) in test [2] (setting [8]); 97.8% (active) in test [2] (at 50.0 µM). Further, the growth inhibition in test [3] (setting [7]) was 54%; in test [3] (setting [8]), 96% (active); in test [3] (at 50.0 µM), 98.2% (active); in test [4] (setting [7]), 31%; in test [4] (setting [8]), 96% (active); in test [4] (at 50.0 µM), 93.3% (active). Moreover, the growth inhibition was 32% in test [5] (setting [7]); 94% (active) in test [5] (setting [8]); 96.4% (active) in test [5] (at 50.0 µM); 96% (active) in test [6] (setting [7]); 94% (active) in test [6] (setting [8]); 95.3% (active) in test [6] (at 50.0 µM).
Consider `C#CCCOC(=O)CC1=C(C)/C(=C/c2ccc(S(C)=O)cc2)c2ccc(F)cc21` (stereo not given), for which the growth inhibition was 23% in test [1] (setting [7]); 88% (active) in test [1] (setting [8]); 84.3% (active) in test [1] (at 50.0 µM); 18% in test [2] (setting [7]); 84% (active) in test [2] (setting [8]); 90.2% (active) in test [2] (at 50.0 µM). The growth inhibition in test [3] (setting [7]) was 65%; in test [3] (setting [8]) it was 73% (active); in test [3] (at 50.0 µM), 88% (active); in test [4] (setting [7]), 43%; in test [4] (setting [8]), 41%; in test [4] (at 50.0 µM) it was 85.2% (active). Also, the growth inhibition in test [5] (setting [7]) is 51%; in test [5] (setting [8]), 85% (active); in test [5] (at 50.0 µM) it was 86.4% (active); in test [6] (setting [7]) it was 21%; in test [6] (setting [8]), 83% (active); in test [6] (at 50.0 µM), 85.9% (active).
Regarding `C/C(=N/NC(=O)Nc1ccc(N=Nc2ccccc2)cc1)c1cccnc1`, the growth inhibition was -10% in test [1] (setting [7]); -6% in test [1] (setting [8]); 12.7% in test [1] (at 50.0 µM); -3% in test [2] (setting [7]); -11% in test [2] (setting [8]); -9.55% in test [2] (at 50.0 µM). For the same molecule, the growth inhibition is 2% in test [3] (setting [7]); 21% in test [3] (setting [8]); 19.6% in test [3] (at 50.0 µM); 36% in test [4] (setting [7]); -51% in test [4] (setting [8]); -1.5% in test [4] (at 50.0 µM). In addition, the growth inhibition was 7% in test [5] (setting [7]); 4% in test [5] (setting [8]); 10.8% in test [5] (at 50.0 µM); 5% in test [6] (setting [7]); 25% in test [6] (setting [8]); 14.3% in test [6] (at 50.0 µM).
Take `CCOC(=O)C(=N\Nc1c(C)cccc1C)/C(C)=N\NC(N)=S`: the growth inhibition in test [1] (setting [7]) was -17%; in test [1] (setting [8]), 15%; in test [1] (at 50.0 µM), 64.7%; in test [2] (setting [7]), -7%; in test [2] (setting [8]), 25%; in test [2] (at 50.0 µM), 32.6%. In addition, the growth inhibition was 7% in test [3] (setting [7]); 45% in test [3] (setting [8]); 58.2% in test [3] (at 50.0 µM); -13% in test [4] (setting [7]); -9% in test [4] (setting [8]); 54.8% in test [4] (at 50.0 µM). The growth inhibition is -3% in test [5] (setting [7]); 4% in test [5] (setting [8]); 51.5% in test [5] (at 50.0 µM); 11% in test [6] (setting [7]); 42% in test [6] (setting [8]); 69.2% in test [6] (at 50.0 µM).
